Data reported in the supplement of paper PMC11006884.
Of roughly 6,500 targets only a part is listed; those with a hit were picked by preference. About 2% of all pairs of compound and target were hits.

Compound: COC(=O)C#Cc1ccccc1 [methyl 3-phenylpropiolate]
Experiment: log2 ratio of iodoacetamide-alkyne labeling of the cysteine site, DMSO over compound (competition); higher = stronger covalent engagement of the cysteine by the compound, active = 1 or more
Settings: 500 µM; treatment time 1 h; system: HEK293T cell lysate
Method in brief: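 HEK293T lysate (2 mg/mL) was treated with DMSO or electrophile (500 µM, 1 h, ambient temperature), then iodoacetamide alkyne (1 h), clicked to sCIP-TMT reagents, pooled, trypsin-digested overnight at 37 °C, streptavidin-enriched and acid-eluted. Peptides were run on Orbitrap Eclipse LC-MS/MS with FAIMS and quantified in FragPipe. The log2 competition ratio per cysteine is mean control-channel over mean compound-channel reporter intensity. Duplicate channels and three replicates were used, and cysteines quantified in only one replicate were excluded.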

UniProt P23921, sequence (P23921 whole entry, looked up): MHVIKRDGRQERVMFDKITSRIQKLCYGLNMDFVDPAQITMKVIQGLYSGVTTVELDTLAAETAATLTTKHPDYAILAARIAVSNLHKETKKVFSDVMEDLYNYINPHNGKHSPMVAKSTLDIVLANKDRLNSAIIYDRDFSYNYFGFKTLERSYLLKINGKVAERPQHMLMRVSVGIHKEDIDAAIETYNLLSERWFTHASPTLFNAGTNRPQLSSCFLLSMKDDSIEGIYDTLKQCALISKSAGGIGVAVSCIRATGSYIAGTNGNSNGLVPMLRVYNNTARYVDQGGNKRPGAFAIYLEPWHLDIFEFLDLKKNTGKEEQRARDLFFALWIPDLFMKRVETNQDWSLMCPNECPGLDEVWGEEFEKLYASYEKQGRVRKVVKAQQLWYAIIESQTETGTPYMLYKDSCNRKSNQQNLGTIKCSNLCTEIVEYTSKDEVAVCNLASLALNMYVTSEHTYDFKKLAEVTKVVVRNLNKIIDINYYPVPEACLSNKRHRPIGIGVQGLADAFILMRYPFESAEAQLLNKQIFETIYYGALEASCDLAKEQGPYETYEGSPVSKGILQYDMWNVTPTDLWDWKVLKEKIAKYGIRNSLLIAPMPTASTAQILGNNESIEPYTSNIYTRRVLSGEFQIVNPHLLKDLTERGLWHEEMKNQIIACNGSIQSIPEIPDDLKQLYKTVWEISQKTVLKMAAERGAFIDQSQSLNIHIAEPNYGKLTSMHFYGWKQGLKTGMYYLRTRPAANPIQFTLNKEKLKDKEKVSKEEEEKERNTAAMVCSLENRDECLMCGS
UniProt P20810, sequence (P20810 whole entry, looked up): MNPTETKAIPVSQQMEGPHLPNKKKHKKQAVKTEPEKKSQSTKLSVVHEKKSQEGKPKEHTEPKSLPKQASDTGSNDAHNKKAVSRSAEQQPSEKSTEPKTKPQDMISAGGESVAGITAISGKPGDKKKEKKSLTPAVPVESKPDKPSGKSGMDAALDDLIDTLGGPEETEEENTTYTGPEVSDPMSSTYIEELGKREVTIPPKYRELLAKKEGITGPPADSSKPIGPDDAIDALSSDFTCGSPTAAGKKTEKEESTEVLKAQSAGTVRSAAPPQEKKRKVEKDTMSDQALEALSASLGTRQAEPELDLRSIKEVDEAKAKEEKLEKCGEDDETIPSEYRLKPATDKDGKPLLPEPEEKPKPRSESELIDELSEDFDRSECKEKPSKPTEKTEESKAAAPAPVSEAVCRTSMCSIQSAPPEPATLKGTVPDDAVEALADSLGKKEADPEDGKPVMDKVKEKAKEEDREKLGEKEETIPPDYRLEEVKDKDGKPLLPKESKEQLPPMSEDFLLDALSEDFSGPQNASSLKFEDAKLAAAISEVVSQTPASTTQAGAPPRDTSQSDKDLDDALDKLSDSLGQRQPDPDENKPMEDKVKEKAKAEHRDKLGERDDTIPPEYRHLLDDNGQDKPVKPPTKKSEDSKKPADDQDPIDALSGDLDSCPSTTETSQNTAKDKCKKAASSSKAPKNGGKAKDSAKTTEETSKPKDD
UniProt P40227, sequence (P40227 whole entry, looked up): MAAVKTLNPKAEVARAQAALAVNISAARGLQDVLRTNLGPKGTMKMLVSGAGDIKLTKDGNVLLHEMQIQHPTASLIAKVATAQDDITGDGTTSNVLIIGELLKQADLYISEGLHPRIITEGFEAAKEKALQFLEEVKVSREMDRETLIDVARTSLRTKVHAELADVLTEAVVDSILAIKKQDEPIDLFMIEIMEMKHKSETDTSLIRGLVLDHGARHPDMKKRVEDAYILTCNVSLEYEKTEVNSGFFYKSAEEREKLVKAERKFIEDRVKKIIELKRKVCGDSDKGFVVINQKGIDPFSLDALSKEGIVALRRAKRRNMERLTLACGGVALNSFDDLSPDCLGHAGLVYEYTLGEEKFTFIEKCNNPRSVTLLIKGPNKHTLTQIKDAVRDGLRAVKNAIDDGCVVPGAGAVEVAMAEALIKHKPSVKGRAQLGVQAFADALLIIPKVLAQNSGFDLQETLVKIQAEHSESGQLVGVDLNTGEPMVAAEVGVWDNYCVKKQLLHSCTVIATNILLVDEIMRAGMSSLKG
UniProt P52272, sequence (P52272 whole entry, looked up): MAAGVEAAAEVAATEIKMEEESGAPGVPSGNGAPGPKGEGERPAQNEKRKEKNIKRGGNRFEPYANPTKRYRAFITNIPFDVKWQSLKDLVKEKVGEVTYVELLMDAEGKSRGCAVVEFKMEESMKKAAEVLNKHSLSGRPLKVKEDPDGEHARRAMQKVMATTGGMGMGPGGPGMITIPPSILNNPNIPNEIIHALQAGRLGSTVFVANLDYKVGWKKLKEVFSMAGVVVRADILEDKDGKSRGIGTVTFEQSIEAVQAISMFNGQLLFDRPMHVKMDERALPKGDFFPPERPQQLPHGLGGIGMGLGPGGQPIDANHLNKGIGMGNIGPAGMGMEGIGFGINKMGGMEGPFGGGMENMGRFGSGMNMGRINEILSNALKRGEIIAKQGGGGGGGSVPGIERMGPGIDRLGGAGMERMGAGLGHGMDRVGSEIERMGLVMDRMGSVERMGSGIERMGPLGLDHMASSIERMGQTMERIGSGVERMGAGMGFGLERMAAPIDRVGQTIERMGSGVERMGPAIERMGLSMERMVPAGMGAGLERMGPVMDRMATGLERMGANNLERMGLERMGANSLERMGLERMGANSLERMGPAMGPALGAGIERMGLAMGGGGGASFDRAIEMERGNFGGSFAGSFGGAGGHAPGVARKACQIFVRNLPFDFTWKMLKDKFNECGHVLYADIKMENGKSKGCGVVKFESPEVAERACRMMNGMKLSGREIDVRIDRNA
UniProt P13807, sequence (P13807 whole entry, looked up): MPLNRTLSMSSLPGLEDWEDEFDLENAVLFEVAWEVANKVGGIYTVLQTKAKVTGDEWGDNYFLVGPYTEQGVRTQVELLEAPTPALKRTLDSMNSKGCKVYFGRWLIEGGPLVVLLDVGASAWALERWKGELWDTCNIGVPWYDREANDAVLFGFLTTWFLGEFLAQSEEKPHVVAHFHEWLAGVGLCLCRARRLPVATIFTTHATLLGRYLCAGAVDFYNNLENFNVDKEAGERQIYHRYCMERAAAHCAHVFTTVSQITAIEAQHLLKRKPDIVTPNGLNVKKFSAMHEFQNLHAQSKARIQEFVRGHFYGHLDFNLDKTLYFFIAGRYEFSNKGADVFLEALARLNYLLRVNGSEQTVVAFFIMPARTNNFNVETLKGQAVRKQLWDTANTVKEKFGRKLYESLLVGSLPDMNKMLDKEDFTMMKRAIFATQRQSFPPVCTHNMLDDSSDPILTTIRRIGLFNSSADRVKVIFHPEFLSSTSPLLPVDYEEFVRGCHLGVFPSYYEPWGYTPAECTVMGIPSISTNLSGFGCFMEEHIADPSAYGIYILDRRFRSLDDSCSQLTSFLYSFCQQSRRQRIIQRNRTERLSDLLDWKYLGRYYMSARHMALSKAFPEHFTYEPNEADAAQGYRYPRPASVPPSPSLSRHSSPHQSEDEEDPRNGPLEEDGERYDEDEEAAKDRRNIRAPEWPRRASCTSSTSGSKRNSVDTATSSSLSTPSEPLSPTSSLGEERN
UniProt O95573, sequence (O95573 whole entry, looked up): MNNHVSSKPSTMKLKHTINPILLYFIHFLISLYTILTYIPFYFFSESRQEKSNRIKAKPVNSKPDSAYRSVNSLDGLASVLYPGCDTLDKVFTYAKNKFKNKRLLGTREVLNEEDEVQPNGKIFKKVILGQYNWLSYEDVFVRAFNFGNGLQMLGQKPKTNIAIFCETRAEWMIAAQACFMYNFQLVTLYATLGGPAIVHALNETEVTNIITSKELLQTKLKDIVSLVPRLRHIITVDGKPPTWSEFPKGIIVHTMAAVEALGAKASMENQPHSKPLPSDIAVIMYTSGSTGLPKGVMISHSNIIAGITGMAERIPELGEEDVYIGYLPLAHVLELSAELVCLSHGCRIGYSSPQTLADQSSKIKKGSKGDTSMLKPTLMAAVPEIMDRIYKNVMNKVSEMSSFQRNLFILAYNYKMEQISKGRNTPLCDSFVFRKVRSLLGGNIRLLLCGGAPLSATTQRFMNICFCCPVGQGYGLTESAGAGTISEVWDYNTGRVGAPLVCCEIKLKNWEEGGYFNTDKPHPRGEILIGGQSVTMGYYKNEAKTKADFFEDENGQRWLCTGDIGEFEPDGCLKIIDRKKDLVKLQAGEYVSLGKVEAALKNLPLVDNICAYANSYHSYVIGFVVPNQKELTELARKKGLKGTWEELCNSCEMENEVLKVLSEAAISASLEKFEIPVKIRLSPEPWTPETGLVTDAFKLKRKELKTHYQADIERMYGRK
UniProt P09543, sequence (P09543 whole entry, looked up): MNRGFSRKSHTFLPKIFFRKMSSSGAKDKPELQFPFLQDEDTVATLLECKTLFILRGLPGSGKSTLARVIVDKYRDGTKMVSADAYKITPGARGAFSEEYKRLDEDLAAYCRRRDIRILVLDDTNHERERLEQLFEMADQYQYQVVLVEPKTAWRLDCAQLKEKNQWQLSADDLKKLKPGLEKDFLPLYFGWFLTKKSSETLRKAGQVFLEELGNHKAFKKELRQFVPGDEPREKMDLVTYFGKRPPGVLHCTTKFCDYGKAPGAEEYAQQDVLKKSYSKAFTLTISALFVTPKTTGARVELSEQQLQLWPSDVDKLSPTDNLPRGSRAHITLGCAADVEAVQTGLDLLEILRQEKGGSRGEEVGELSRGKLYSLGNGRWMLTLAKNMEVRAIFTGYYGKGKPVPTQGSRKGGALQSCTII
UniProt P42574, sequence (P42574 whole entry, looked up): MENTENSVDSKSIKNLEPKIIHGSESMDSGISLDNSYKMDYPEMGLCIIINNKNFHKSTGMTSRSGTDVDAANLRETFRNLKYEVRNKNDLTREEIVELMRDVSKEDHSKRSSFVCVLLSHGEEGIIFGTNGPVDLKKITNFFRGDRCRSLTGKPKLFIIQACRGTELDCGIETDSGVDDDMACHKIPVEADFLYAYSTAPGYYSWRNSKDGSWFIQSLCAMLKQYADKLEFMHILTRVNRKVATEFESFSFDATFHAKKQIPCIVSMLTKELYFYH

log2 ratio of iodoacetamide-alkyne labeling, active:
CAST C408 (UniProt P20810) 1.01
DCK C9 (UniProt P27707) 1.15
TMPO C570 (UniProt P42166) 1.16
TMPO C341 (UniProt P42166) 1.77

log2 ratio of iodoacetamide-alkyne labeling, inactive:
SMC2 C326 (UniProt O95347) 0.547
HNRNPM C114 (UniProt P52272) -0.0182
RANBP2 C3071 (UniProt P49792) 0.0882
G6PD C385 (UniProt P11413) 0.327
MFN2 C348 (UniProt O95140) -0.0549
CASP3 C184 (UniProt P42574) 0.259
HSP90AA1 C420 (UniProt P07900) -0.4
HSPA4L C167 (UniProt O95757) -0.00119
GYS1 C699 (UniProt P13807) 0.526
ACSL3 C652 (UniProt O95573) -0.112
BPNT1 C206 (UniProt O95861) 0.27
MCM4 C162 (UniProt P33991) 0.055
RRM1 C26 (UniProt P23921) 0.0708
UniProt P49591_C431 -0.00377
FASN C1127 (UniProt P49327) 0.394
LRPPRC C863 (UniProt P42704) -0.00586
IDH3A C331 (UniProt P50213) 0.257
CA2 C205 (UniProt P00918) -0.11
UniProt P00519_C1100 0.9
POLR1A C613 (UniProt O95602) 0.472
COMT C241 (UniProt P21964) 0.194
CNP C111 (UniProt P09543) 0.0267
RPL17 C144 (UniProt P18621) 0.131
MCM3 C319 (UniProt P25205) -0.032
CYC1 C219 (UniProt P08574) 0.0599
ATP1A1 C428 (UniProt P05023) 0.234
UniProt P25705_C244 0.205
ENO1 C389 (UniProt P06733) 0.125
AKT2 C297 (UniProt P31751) 0.698
MAP1B C2088 (UniProt P46821) 0.329
CCT6A C282 (UniProt P40227) 0.13
RANGAP1 C303 (UniProt P46060) 0.47
FLNA C478 (UniProt P21333) 0.00171
